# From PubChem BioAssay (NCI)
# Compounds without any hit were thinned out: in the full panel of roughly 83,000, 20% have a hit.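 Cells were grown in 96-well plates and exposed to the test compound at a single concentration for 48 hours; results are reported as percent growth, with values below 10 considered active.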 Calls of active or inactive are those of the source.
# System: HL-60(TB) leukemia
# Test: NCI-60 one-dose screen, 48 h (100 = growth as untreated, 0 = no growth, -100 = all killed)
# Details: 10 µM unless noted
row,SMILES,growth
1,Cc1cc2nc(-c3ccccc3)c(-c3ccccc3)nc2cc1C,48.3% (inactive)
2,NC1CCC(Nc2nc(NCc3ccc(-c4ccco4)nc3)c3ncn(C4CCCC4)c3n2)CC1 (stereo not given),-33.3% (active)
3,O=C1/C(=C/c2ccc(Cl)cc2)CN(Cc2cn(CCCNc3ccnc4cc(Cl)ccc34)nn2)C/C1=C\c1ccc(Cl)cc1,-46.7% (active)
4,O=C(CSc1nc2sc3c(c2c(=O)n1-c1ccc(Cl)cc1)CCCC3)Nc1nc(-c2cccc(Br)c2)cs1,101% (inactive)
5,COc1cc(-c2n[nH]nc2-c2ccccn2)cc(OC)c1OC,83.3% (inactive)
6,COc1ccc(N(C)c2nc(Cl)nc3ccn(C)c23)cc1,-35.3% (active)
7,COc1c(C)cnc(CSc2nc(-c3ccc(C)cc3)cn2-c2ccc(Cl)cc2)c1C,95.8% (inactive)
8,N=C(c1ccccc1)N(Cc1ccccc1)Cc1ccccc1,82.6% (inactive)
9,CC(C)=CCCC(C)c1ccc(C)c2c1OCN(CC1CCNCC1)C2 (stereo not given),13.8% (inactive)
10,O=C(/C=C/c1cccc(Nc2ccnc3cc(Cl)ccc23)c1)c1ccc(Cl)cc1,47.6% (inactive)
11,COc1cc(Cc2cc(OC)c(O)c(OC)c2)cc(OC)c1O,44% (inactive)
12,Cc1ccc(C(=O)N2C/C(=C/c3ccc(F)cc3)C(=O)/C(=C/c3ccc(F)cc3)C2)cc1,81.6% (inactive)
13,O=C(Nc1ccccc1)c1cc(-n2cnc([N+](=O)[O-])c2)cc(-n2cnc([N+](=O)[O-])c2)n1,96.4% (inactive)
14,CCOc1ccc(-n2cc(-c3ccc(N(C)C)cc3)[n+]3c2CCCCC3)cc1,-0.266% (active)
15,CCOC(CNC(=O)c1cccc([N+](=O)[O-])c1)OCC,105% (inactive)
16,Cc1cc(N2CCOCC2)nc(N(CCNc2ccnc3cc(Cl)ccc23)Cc2ccco2)n1,-65.1% (active)
17,Clc1ccc(Cl)c(N=Cc2ccc3c(c2)OCO3)c1,102% (inactive)
18,CC1=C(C(=O)Nc2ccccc2)C(c2ccc3c(c2)OCCO3)NC(=O)N1 (stereo not given),106% (inactive)
19,Cc1cc(Cl)ccc1Nc1nc(C(F)(F)F)ccc1C(=O)N/N=C/c1ccc([N+](=O)[O-])cc1,-24.1% (active)
20,Cn1/c(=N/NC(N)=S)ccc2ccccc21,106% (inactive)

row,SMILES,growth
1,COc1ccc(-c2c3c(N)c4c(nc3nc3c2c(C)nn3-c2ccccc2)CCCC4)cc1,87.2% (inactive)
2,O=C(OCc1ccccc1)n1nnc2ccccc21,111% (inactive)
3,CC[N+](CC)(CCCC(C)[N+]1(Cc2ccccc2)C(C)=CC=C1C)Cc1ccccc1 (stereo not given),37.1% (inactive)
4,CSc1nc2ccc(C)cc2cc1/C=N/O,91.6% (inactive)
5,COc1ccc(/C=C/C(=O)c2cc3c(N)c(C(=O)Nc4cccc(Cl)c4C)sc3nc2C)cc1,4.92% (active)
6,CNc1ccc(CSc2ccc(Cl)cc2)cc1,5.59% (active)
7,Cc1csc(-c2nnc(Nc3ccc(Oc4ncccc4-c4ccnc(N)n4)cc3)c3ccccc23)c1,12.9% (inactive)
8,CCOC(=O)c1cc(/C=C/c2ccc(Cl)cc2Cl)on1,74.2% (inactive)
9,CN1C(=O)N(C)C2(c3ccccc3)N(CC(=O)Nc3ccccc3O)C(=O)NC12c1ccccc1 (stereo not given),98.9% (inactive)
10,CCOC1=C(Cl)C(=O)C(OCC)=C(Cl)C1=O,52.3% (inactive)
11,O=C1CC2c3cc(-c4cc5ccccc5o4)ccc3CCN2C(=O)N1c1ccccc1 (stereo not given),69.9% (inactive)
12,CSCC[C@@H]1C(=O)N(C)[C@H](C(C)(C)C)N1C(=O)c1ccccc1,110% (inactive)
13,Cn1cc(-c2nnc(-c3cn(C)c4ncccc34)o2)c2ccccc21,12.5% (inactive)
14,COc1cc(/C=C/c2ccc3c(Br)cc(Br)c(O)c3n2)ccc1O,-47.3% (active)
15,Nc1ncnc2c1ncn2C1OC(COC(c2ccccc2)(c2ccccc2)c2ccccc2)C(O)C1O (stereo not given),8.77% (active)
16,O=C1Nc2c(ccc(Cl)c2Cl)/C1=C/c1cc(Br)c(O)c(Br)c1,33% (inactive)
17,CCCCn1c(=O)[nH]c(N)c(C(c2ccc(F)cc2)c2c(N)[nH]c(=O)n(CCCC)c2=O)c1=O,78.7% (inactive)
18,Cc1ccc(NC(=S)N2CCOCC2)cc1C,103% (inactive)
19,CC(C)(C)c1ccc(N2CSC(=S)N(c3ccc(C(C)(C)C)cc3)C2)cc1,92.7% (inactive)
20,CNC(=O)c1cc(Oc2ccc3nc(NC(=O)c4cc(C(F)(F)F)cc(C(F)(F)F)c4)sc3c2)ccn1,-12.8% (active)
